The source of these data is PubChem BioAssay (NCATS).

One assay deals with Tov-21-G. In words: Primary qHTS to identify gynecologic anti-cancer compounds using libraries of approved drugs and bioactive compounds (AID 1345084). Note: nearly all actives have a fitted effect of over 55% in size. Particulars: Gynecologic cancer cell panel viability, ATPlite luminescence, 48 h; series mostly up to 57.5 µM. The method, boiled down:
(§1)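 48 h compound exposure at 37 C, 5% CO2; five-point qHTS. ATPlite luminescence readout of cell ATP.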

Another assay concerns Tov112D. Described as above. Conditions: Gynecologic cancer cell panel viability, ATPlite luminescence, 48 h; series mostly up to 57.5 µM. The procedure, abridged:
as §1

Records with an inconclusive call do not appear. Active and inactive are the calls of the source. Calls come from the whole dose curve; as a rule, active = well fitted cell-killing curve with a large enough effect; inconclusive = small, poorly fitted or top-dose-only effect, or effect the other way; inactive = flat fitted curve, though single readings scatter.
Potency is the fitted concentration of half-maximal effect.

On to `CC[C@@H](C)[C@@H]1OC2(C=C[C@H]1C)C[C@@H]1C[C@H](C/C=C(\C)[C@H](O[C@H]3C[C@H](OC)[C@H](O[C@H]4C[C@H](OC)[C@H](NC(C)=O)[C@H](C)O4)[C@H](C)O3)[C@H](C)/C=C/C=C3\CO[C@H]4[C@H](O)C(C)=C[C@@H](C(=O)O1)[C@@]34O)O2` (some centres not stated), for which the Potency entry in the assay with Tov-21-G and in the assay with Tov112D was “inactive” throughout.

Consider `C=C1C(=O)O[C@@H]2/C=C(\CO)CC/C=C(/C=O)C[C@H](O)[C@@H]12`, for which the Potency in the assay on Tov-21-G is 28.2 µM (active). Moreover, in the assay on Tov112D, the Potency result was “inactive”.

As for `C/C=C(\C)C(=O)OC1C[C@@]2(COC(C)=O)O[C@H]2/C=C\[C@@]2(C)O[C@@H]2[C@H]2OC(=O)C(COC(C)=O)=C12` (some centres not stated), the Potency result in the assay with Tov-21-G and in the assay with Tov112D was “inactive” each time.

Regarding `CCOC(=O)C1(CCOc2ccccc2)CCN(Cc2ccc(O)c(Cl)c2)CC1`, the Potency result in the assay on Tov-21-G and in the assay with Tov112D was “inactive” in each case.

Consider `CN(c1ccc(NC(=O)Nc2ccccc2)cc1)S(=O)(=O)c1cnn(-c2ccc(F)cc2)c1`, for which the Potency result with Tov-21-G and in the assay with Tov112D was “inactive” each time.

As for `CCn1c2ccccc2c2cc(Nc3ccnc(NCCCN4CCOCC4)n3)ccc21`, the Potency result in the assay with Tov-21-G and with Tov112D was “inactive” throughout.

Regarding `CN(C)CCOC(C)(c1ccccc1)c1ccc(Cl)cc1` (configuration not stated), the Potency entry in the assay on Tov-21-G and with Tov112D was “inactive” in each case.

Regarding `COCCN(C(=O)c1cc(OC)c(OC)c(OC)c1)c1nc(-c2ccccc2)cs1`, the Potency result with Tov-21-G and with Tov112D was “inactive” each time.

Regarding `CC(C)(O)/C=C/C(=O)[C@](C)(O)[C@H]1[C@H](O)C[C@@]2(C)[C@@H]3CC=C4[C@@H](C[C@H](O[C@@H]5O[C@H](CO)[C@@H](O)[C@H](O)[C@H]5O)C(=O)C4(C)C)[C@]3(C)C(=O)C[C@]12C`, the Potency entry in the assay with Tov-21-G and in the assay on Tov112D was “inactive” in each case.

In the case of `Cc1cc(N2CCN(C(=O)Oc3ccc(-c4ccccc4)cn3)CC2)c2ccccc2n1`, the Potency entry in the assay with Tov-21-G and in the assay with Tov112D was “inactive” in each case.

Take `C/C(=C/C=C\C=C\Cc1cnco1)[C@@H](O)C(C)(C)C(N)=O`: the Potency entry in the assay on Tov-21-G and with Tov112D was “inactive” each time.

With `Cc1ccc(-c2ncccn2)c(C(=O)N2C[C@H](COc3ccc(F)cn3)CC[C@H]2C)c1`, the Potency result with Tov-21-G and in the assay with Tov112D was “inactive” each time.

With `CC(C)c1noc(C2CCN(c3ncnc(Nc4ccc(S(C)(=O)=O)cc4F)c3[N+](=O)[O-])CC2)n1`, the Potency result in the assay with Tov-21-G and in the assay on Tov112D was “inactive” each time.

As to `C=C1CC[C@@H]2[C@](C)(CO)[C@H](O)CC[C@@]2(C)[C@@H]1C/C=C1/C(=O)OCC1OC(=O)/C(=C/CO)C(O)C[C@@H]1C(=C)CC[C@@H]2[C@](C)(CO)[C@H](O)CC[C@]21C` (some centres not stated), the Potency entry in the assay on Tov-21-G and with Tov112D was “inactive” each time.

For the compound `CCc1ccc(-c2nc(CSCC(=O)NCCc3ccccc3)c(C)o2)cc1`, the Potency result with Tov-21-G and in the assay with Tov112D was “inactive” throughout.

Take `COc1ccc2c(c1O[C@H]1CCNC1)CCC2`: the Potency entry in the assay with Tov-21-G and with Tov112D was “inactive” throughout.

In the case of `COc1ccc2cc3c(NC(=O)c4ccco4)nn(C)c3nc2c1`, the Potency result in the assay with Tov-21-G and with Tov112D was “inactive” in each case.

On to `COC1CC(O[C@H]2CC[C@]3(C)C4CC[C@@]5(C)C(=O)[C@]4(CC[C@@H]3C2)CC[C@@H]5C2=CC(=O)OC2)OC(C)C1OC1OC(COC2OC(CO)C(O)C(O)C2O)C(O)C(O)C1O` (some centres not stated), for which the values for the Potency in the assay with Tov-21-G and with Tov112D were 2.24 µM (active) and 1.12 µM (active), respectively.

For the compound `CN(C)CCn1cc(-c2ccc(F)cc2)c(-n2cccc2)n1`, the Potency entry in the assay with Tov-21-G and in the assay with Tov112D was “inactive” throughout.

For `N#Cc1ccc(-c2ccc(S(=O)(=O)Nc3cccc(N)n3)cc2)cc1`, the Potency entry in the assay with Tov-21-G and with Tov112D was “inactive” throughout.

For the compound `CC(=O)Nc1cccc(-c2csc(Nc3cc(C)ccn3)n2)c1`, the Potency entry with Tov-21-G and in the assay on Tov112D was “inactive” each time.

In the case of `Nc1nc2c(nc(Br)n2[C@@H]2O[C@@H]3COP(=O)(O)O[C@H]3[C@H]2O)c(=O)[nH]1`, the Potency entry with Tov-21-G and with Tov112D was “inactive” in each case.

In the case of `C=C1C(=O)OC2CC(C)C(CCC(C)O)=CCC12` (configuration not stated), the Potency result in the assay with Tov-21-G and with Tov112D was “inactive” each time.

As for `CCOc1nc(NC(=O)Cc2cc(OC)ccc2OC)cc(N)c1C#N`, the Potency entry in the assay on Tov-21-G and in the assay with Tov112D was “inactive” throughout.

On to `O=C(NO)c1ccc(CC(=O)N(CCO)c2ccccc2)cc1`, for which the Potency result in the assay with Tov-21-G and with Tov112D was “inactive” throughout.

Turning to `CC(C)(C[C@@](O)(Cc1cc2ccncc2[nH]1)C(F)(F)F)c1cc(F)ccc1O`, the Potency entry in the assay on Tov-21-G and in the assay on Tov112D was “inactive” each time.

Take `C=CC(C)(O)CC[C@@H]1[C@@]2(C)CCCC(C)(C)C2CC[C@@]1(C)O` (some centres not stated): the Potency result in the assay on Tov-21-G and in the assay with Tov112D was “inactive” in each case.

Turning to `O=C(Nc1ccc(Cl)cc1)C1CCCN(C(=O)c2cccc(-c3ccco3)c2)C1` (configuration not stated), the Potency entry in the assay with Tov-21-G and with Tov112D was “inactive” each time.

`COc1ccc(C2(N(C)C(=O)c3ccc(NC(=O)c4ccco4)cc3)CCOCC2)cc1`: the Potency entry in the assay with Tov-21-G and in the assay with Tov112D was “inactive” throughout.

In the case of `CC#CC(=O)Nc1ccc2ncnc(Nc3cccc(Br)c3)c2c1`, the results for the Potency in the assay on Tov-21-G and with Tov112D were 14.1 µM (active) and 12.6 µM (active), respectively.

`Cc1csc(N(C(=O)CSc2ccc(-c3ccccc3)nn2)C2CC2)n1`: the Potency entry in the assay with Tov-21-G and in the assay with Tov112D was “inactive” each time.
